In PubChem BioAssay (NCATS) one finds Potency and activity change, positive = activation data, which are given here for 49 compounds.

The target of assay [1] is Cytochrome P450 3A4 (Homo sapiens) (UniProt P08684). Put plainly: qHTS Assay for Inhibitors and Substrates of Cytochrome P450 3A4 (AID 884). Note: potency is the fitted concentration of half-maximal effect; nearly all actives have a fitted effect of over 50% in size. The procedure, abridged:
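Luminescent readout of luciferin produced by CYP3A4 (20 nM) dealkylation of Luciferin-PPXE, 25 uM (its KM). NADPH-driven reaction ran 60 min at RT after 10 min compound preincubation; data scaled to 57 uM ketoconazole as 100% inhibition.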

The target is the same in assay [2]. Put plainly: qHTS Assay for Activators of Cytochrome P450 3A4 (AID 885). Note: nearly all actives have a fitted effect of over 65% in size. An outline of the steps: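 Using 20nM recombinant human CYP3A4 in potassium phosphate (200mM), substrate Luciferin-PPXE at 25uM, luminescent luciferin detection followed a 60-min RT NADPH reaction; data scaled to 57 uM ketoconazole.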

“And” between values parts separate entries of the source, which are not always exact repeats. Equal entries are not always repeated. Unmarked numbers belong to inactive results. Results filed as inconclusive are left out. The source made the active and inactive calls. Calls come from the whole dose curve; as a rule, active = well fitted curve in the direction sought with a large enough effect; inconclusive = small, poorly fitted or top-dose-only effect, or another doubt; inactive = no such curve, though single readings can be large; an effect the other way counts as inactive or inconclusive.

Cytochrome P450 3A4 (Homo sapiens), sequence (P08684 whole entry, looked up): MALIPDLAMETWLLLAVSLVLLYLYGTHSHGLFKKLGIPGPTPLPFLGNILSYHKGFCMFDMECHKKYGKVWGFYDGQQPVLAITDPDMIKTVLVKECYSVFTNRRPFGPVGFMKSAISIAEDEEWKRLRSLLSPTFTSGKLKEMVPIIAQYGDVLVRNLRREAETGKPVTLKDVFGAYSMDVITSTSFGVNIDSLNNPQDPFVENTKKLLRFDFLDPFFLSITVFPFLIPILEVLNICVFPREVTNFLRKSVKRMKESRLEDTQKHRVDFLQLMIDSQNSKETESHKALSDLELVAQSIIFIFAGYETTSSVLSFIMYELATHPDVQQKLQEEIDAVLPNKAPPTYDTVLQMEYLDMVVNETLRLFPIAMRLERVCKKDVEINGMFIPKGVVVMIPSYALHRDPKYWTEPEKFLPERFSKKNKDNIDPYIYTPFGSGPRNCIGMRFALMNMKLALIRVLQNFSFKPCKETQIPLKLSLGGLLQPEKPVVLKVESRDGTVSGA

Consider `O=C1[C@H]2[C@H]3[C@H](O)[C@H](O)C/C(=N/OCc4ccccc4)[C@@H]3CC[C@@H]2C(=O)N1Cc1ccc2c(c1)OCO2`, for which the Potency in assay [1] is 2 µM (active). Moreover, the activity change, positive = activation in assay [2] is -100% [at 11.4 µM].
The matching figures for `O=C1[C@H]2[C@H]3[C@H](O)[C@H](O)C/C(=N/OC[C@@H](O)COCc4ccco4)[C@@H]3CC[C@@H]2C(=O)N1Cc1ccc2c(c1)OCO2`: 3.16 µM (active) and -99.9% [at 11.4 µM].
For the compound `CO[C@@H]1COC(=O)C/C=C\[C@H](C)[C@@H](NS(=O)(=O)c2ccc(C)cc2)COC(=O)C/C=C\[C@@H]1C`, the Potency in assay [1] was 3.98 µM (active) and 3.16 µM (active). Further, the activity change, positive = activation in assay [2] is -70.4% [at 11.4 µM] and -70.5% [at 11.4 µM].
For the compound `CCC1=C2CC[C@H]3C(=O)N(CC)C(=O)[C@H]3[C@H]2[C@@]2(Cc3ccccc3)C(=NCC3CC3)OC(=O)N2C1=O`, in assay [1], the Potency is 2.51 µM (active). Besides, the Potency result in assay [2] is “inactive”.
Take `C#CCCCO/N=C1/C[C@@H](O)[C@@H](O)[C@@H]2[C@@H]3C(=O)N([C@@H](C)c4ccccc4)C(=O)[C@H]3CC[C@@H]12`: the Potency in assay [1] was 3.98 µM (active). Further, the activity change, positive = activation in assay [2] is -86% [at 11.4 µM].
Regarding `C#CCCCO/N=C1/C[C@@H](O)[C@@H](O)[C@@H]2[C@@H]3C(=O)N([C@@H](C)c4ccccc4)C(=O)[C@H]3CC[C@H]12`, the Potency in assay [1] was 3.98 µM (active). Also, the activity change, positive = activation in assay [2] is -89.1% [at 11.4 µM].
Regarding `COC(=O)C/C=C\[C@@H](C)[C@@H](/C=N\OC[C@@H](O)[C@H]1O[C@H]2OC(C)(C)O[C@H]2[C@@H]1O)NS(=O)(=O)c1ccc(C)cc1`, the Potency in assay [1] was 3.98 µM (active). In assay [2], the activity change, positive = activation was -61% [at 11.4 µM].
For `N#Cc1ccc(C23CC4(C2)[C@H](CN(Cc2cccnc2)[C@@H]4c2ccccc2)C3c2ccccc2)cc1` (stereo partly drawn), the Potency in assay [1] was 3.98 µM (active). Also, in assay [2], the Potency result is “inactive”.
In the case of `CNC1=C(Cl)C(=O)c2ccncc2C1=O`, in assay [1], the Potency was 1.58 µM (active). The Potency result in assay [2] was “inactive”.
The corresponding values for `COC(=O)[C@@H]1C[C@@H]2CC[C@@H](O)C[C@@H]2N1Cc1ccc(-c2ccccc2)cc1` are 20 µM (active) and “inactive”.
The matching figures for `Cn1c(N)c(C(=O)COC(=O)c2cc(-c3ccccc3)nc3ccccc23)c(=O)n(C)c1=O`: 12.6 µM (active) and “inactive”.
The corresponding values for `CCC1=C(OC(=O)N(CC)CC)N2C(=O)OC(=NCC3CC3)[C@]2(Cc2ccccc2)[C@H]2C1=CC[C@H]1C(=O)N(C)C(=O)[C@H]12` are 3.98 µM (active) and “inactive”.
Consider `CCC1=C2CC[C@H]3C(=O)N(CC)C(=O)[C@H]3[C@H]2[C@@]2(Cc3ccccc3)C(=O)N(CC3CC3)C(=O)N2C1=O`, for which the Potency in assay [1] is 2.51 µM (active). Further, in assay [2], the Potency result was “inactive”.
The matching figures for `COc1c(O)c(O)cc2c1oc1c3ccccc3oc(=O)c21`: 25.1 µM (active) and “inactive”.
On to `CCCNC(=O)OC[C@@H]1O[C@H](CCO/N=C(\C)CCN2CCc3nc(CC)c(CC)cc3C2)C=C[C@@H]1Oc1ccc(OC)cc1`, for which, in assay [1], the Potency was 3.98 µM (active). In addition, the activity change, positive = activation in assay [2] is -86.1% [at 11.4 µM].
The matching figures for `Cc1cc2c(nc1C)CCCCN2C[C@H](C)O/N=C\[C@@H](C)[C@H](OCc1ccccc1)C(C)C`: 3.98 µM (active) and -76.1% [at 11.4 µM].
The corresponding values for `CC(=O)OC[C@@H]1O[C@H](C/C=N\O[C@@H](C)c2cc(-c3c(C)cc(C)cc3C)no2)C=C[C@@H]1OC(C)=O` are 3.16 µM (active) and -77.7% [at 11.4 µM].
Regarding `CN1C[C@@H]2C(c3ccc(Cl)nc3)C3(c4ccccc4)CC2(C3)[C@H]1c1ccccc1` (stereo partly drawn), in assay [1], the Potency was 12.6 µM (active). For the same compound, the Potency entry in assay [2] was “inactive”.
`CO[C@H]1COC(=O)[C@H](C)NC(=O)C/C=C\[C@@H](C)[C@@H](NS(=O)(=O)c2ccc(C)cc2)COC(=O)C/C=C\[C@@H]1C`: the Potency in assay [1] was 3.98 µM (active). In addition, in assay [2], the activity change, positive = activation is -80.3% [at 11.4 µM].
As for `CCC1=C2CC[C@H]3C(=O)N(C)C(=O)[C@H]3[C@H]2[C@@]2(C)C(=NCc3ccccc3)OC(=O)N2C1=O`, the Potency in assay [1] was 12.6 µM (active). Also, the Potency entry in assay [2] is “inactive”.
The matching figures for `CCc1cc(C(C)=O)c(O)cc1OCCCCCC(C)(C)c1nn[nH]n1`: 10 µM (active) and “inactive”.
As for `COC(=O)C/C=C\[C@@H](C)[C@@H](/C=N\O[C@@H](C)c1cn([C@H](CO)Cc2ccccc2)nn1)NS(=O)(=O)c1ccc(C)cc1`, the Potency in assay [1] is 3.98 µM (active) and 2 µM (active). In assay [2], the activity change, positive = activation was -101% [at 11.4 µM] and -92.7% [at 11.4 µM].
`CCC1=C(OC(=O)N(CC)CC)N2C(=O)OC(=NCCc3c[nH]c4ccccc34)[C@]2(Cc2ccccc2)[C@H]2C1=CC[C@H]1C(=O)N(C)C(=O)[C@H]12`: in assay [1], the Potency was 1.26 µM (active). Also, in assay [2], the Potency result is “inactive”.
The matching figures for `COC(=O)[C@H]1C[C@H]2CC[C@H](O)C[C@H]2N1Cc1c(F)cccc1Cl`: 12.6 µM (active) and “inactive”.
The corresponding values for `COC(=O)c1ccc(C23CC4(C2)[C@H](CN(CC2CCCCC2)[C@@H]4c2ccccc2)C3c2ccc(Cl)nc2)cc1` (stereo partly drawn) are 25.1 µM (active) and “inactive”.
The corresponding values for `COC(=O)[C@@H]1C[C@@]2(O)[C@@H](O)[C@@H](O)[C@@H](O)C[C@H]2N1CC(c1ccccc1)c1ccccc1` are 3.16 µM (active) and “inactive”.
`COC(=O)c1cccc(C23CC4(C2)[C@H](CN(CC2CCCCC2)[C@@H]4c2ccccc2)C3c2ccc(Cl)nc2)c1` (stereo partly drawn): in assay [1], the Potency was 15.8 µM (active). Moreover, the Potency entry in assay [2] is “inactive”.
`COc1cccc([C@H]2Oc3ccc(OC)cc3/C(=N\OC[C@@H](O)[C@@H]3O[C@@H]4OC(C)(C)O[C@@H]4[C@H]3O)[C@@H]2O)c1`: in assay [1], the Potency is 3.98 µM (active). For the same compound, the activity change, positive = activation in assay [2] was -69.8% [at 11.4 µM].
In the case of `CCN1C(=O)[C@H]2[C@H]3[C@H](O)[C@H](O)C/C(=N/O[C@@H](C)c4cc(-c5c(C)cc(C)cc5C)no4)[C@@H]3CC[C@@H]2C1=O`, in assay [1], the Potency was 3.98 µM (active). Besides, the activity change, positive = activation in assay [2] is -72.9% [at 11.4 µM].
`Cn1c(-c2nc(-c3ccccc3)cs2)nc2ccccc21`: the Potency in assay [1] is 10 µM (active). The Potency entry in assay [2] was “inactive”.
Consider `C=CC[C@@H]1C=C[C@H](O/N=C\[C@@H](C)[C@H](OCc2ccccc2)C(C)C)[C@H](CO)O1`, for which the Potency in assay [1] is 3.98 µM (active). Further, the activity change, positive = activation in assay [2] is -73.8% [at 11.4 µM].
`FC(F)(F)c1ccc(C2[C@H]3CN(Cc4cccnc4)[C@H](c4ccccc4)C34CC2(c2cccnc2)C4)cc1` (stereo partly drawn): in assay [1], the Potency was 2 µM (active). For the same compound, the Potency result in assay [2] was “inactive”.
The matching figures for `CCC1=C(OC(=O)N(CC)CC)N2C(=O)OC(=NCCOC)[C@]2(C)[C@H]2C1=CC[C@H]1C(=O)N(CC(=O)OC)C(=O)[C@H]12`: 10 µM (active) and “inactive”.
In the case of `COc1ccc(/C=C/N(CCc2ccc(OC)c(OC)c2)C(=O)C(F)(F)F)cc1`, the Potency in assay [1] was 2 µM (active). The activity change, positive = activation in assay [2] was -97.3% [at 11.4 µM].
For the compound `CCC1=C2CC[C@H]3C(=O)N(CC)C(=O)[C@H]3[C@H]2[C@@]2(Cc3ccccc3)C(=O)N(Cc3ccccc3)C(=O)N2C1=O`, the Potency in assay [1] was 3.98 µM (active). Moreover, in assay [2], the Potency result is “inactive”.
The matching figures for `CCC1=C2CC[C@H]3C(=O)N(CC)C(=O)[C@H]3[C@H]2[C@@]2(Cc3ccccc3)C(=NCCOC)OC(=O)N2C1=O`: 10 µM (active) and “inactive”.
Take `COC(=O)C/C=C\[C@@H](C)[C@@H](/C=N\O[C@@H](C)CN1CCCCc2nc(C)c(C)cc21)NS(=O)(=O)c1ccc(C)cc1`: the Potency in assay [1] was 3.98 µM (active). Besides, in assay [2], the activity change, positive = activation is -78.5% [at 11.4 µM].
For the compound `CCC1=C2CC[C@H]3C(=O)NC(=O)[C@H]3[C@H]2[C@@]2(C)C(=NCCc3c[nH]c4ccccc34)OC(=O)N2C1=O`, in assay [1], the Potency was 12.6 µM (active). Moreover, the Potency result in assay [2] is “inactive”.
With `CCCNC(=O)OC[C@@H]1O[C@H](CCO/N=C\C[C@H]2C=C[C@H](OC(C)=O)[C@@H](COC(C)=O)O2)C=C[C@@H]1Oc1ccc(OC)cc1`, the Potency in assay [1] is 3.98 µM (active). The activity change, positive = activation in assay [2] was -95.4% [at 11.4 µM].
In the case of `Clc1ccc(C2[C@H]3CN(CC4CCCCC4)[C@H](c4ccccc4)C34CC2(c2cccnc2)C4)cn1` (stereo partly drawn), the Potency in assay [1] is 3.98 µM (active). Further, the Potency result in assay [2] is “inactive”.
In the case of `COc1cccc([C@@H]2Oc3ccc(OC)cc3/C(=N/O[C@@H](C)c3cn([C@H]4COC[C@H]4O)nn3)[C@@H]2O)c1`, in assay [1], the Potency was 3.16 µM (active). The activity change, positive = activation in assay [2] was -74.6% [at 11.4 µM].
As for `CCC1=C(OC(=O)N(CC)CC)N2C(=O)OC(=NCC3CC3)[C@]2(Cc2ccccc2)[C@H]2C1=CC[C@H]1C(=O)N(CC(=O)OC)C(=O)[C@H]12`, in assay [1], the Potency is 2 µM (active). The Potency entry in assay [2] is “inactive”.
As to `CC(=O)OC[C@@H]1O[C@H](CCO/N=C(\C)CCC(=O)OC[C@@H]2O[C@H](C#Cc3ccccc3)C=C[C@@H]2Oc2ccc(C)cc2)C=C[C@@H]1OC(C)=O`, the Potency in assay [1] is 3.16 µM (active). Besides, the activity change, positive = activation in assay [2] is -92.8% [at 11.4 µM].
The corresponding values for `O=C1[C@H]2[C@H]3[C@H](O)[C@H](O)C/C(=N/OC[C@@H](O)COCc4ccco4)[C@@H]3CC[C@@H]2C(=O)N1Cc1ccccc1` are 3.16 µM (active) and -71.1% [at 11.4 µM].
The matching figures for `C/C(CCN1CCCCc2nc(C)c(C)cc21)=N\O[C@@H](C)CN1CCCCc2nc(C)c(C)cc21`: 3.98 µM (active) and -81.7% [at 11.4 µM].
The corresponding values for `Cc1ccc(S(=O)(=O)N[C@H]2COC(=O)C/C=C\[C@H](C)[C@@H](NS(=O)(=O)c3ccc(C)cc3)COC(=O)C/C=C\[C@@H]2C)cc1` are 3.98 µM (active) and -90.7% [at 11.4 µM].
`COC(=O)c1ccc(C23CC4(C2)[C@H](CN(CC2CCCCC2)[C@@H]4c2ccccc2)C3c2ccccc2)cc1` (stereo partly drawn): in assay [1], the Potency was 25.1 µM (active). In addition, the Potency result in assay [2] was “inactive”.
The corresponding values for `c1ccc(-c2csc(-c3nc4ccccc4[nH]3)n2)cc1` are 1.26 µM (active) and “inactive”.
The corresponding values for `COC(=O)c1cccc(C23CC4(C2)[C@H](CN(Cc2cccnc2)[C@@H]4c2ccccc2)C3c2ccc(Cl)nc2)c1` (stereo partly drawn) are 2 µM (active) and “inactive”.
